Compounds with a hit are over-represented: about 19% of the library has one in this group of screens.
TDP1 cell CPT: DT40-hTDP1 cell growth loss with CPT. 12% of 420,000 active. AID 686979. chicken DT40 Tdp1-/-;hTDP1 cells + 20 nM CPT, ATP luminescence, 48 h. Potency, µM (series often up to 46.2 µM), without a hit: top-dose activity change, negative = growth inhibition, most hits filed as inhibitors; further: nearly all actives have a fitted effect of over 55% in size
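Chicken DT40 Tdp1-/- cells stably complemented with human TDP1 were seeded at 400 cells/well in medium containing 20 nM camptothecin, exposed to pin-transferred compounds, and grown at 37 °C for at least 48 hr. Viability was read as ATP luminescence.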
HT1080NT lethal: kills 2HG-producing HT-1080-NT fibrosarcoma cells; Potency, µM (top dose mostly 46.1 µM), without a hit: at the top dose activity, negative = less viability, hits mostly cytotoxic; AID 686970; 1.6% of 360,000 active; HT-1080-NT fibrosarcoma viability, CellTiter-Glo ATP luminescence, 48 h;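 further: NT is the 2HG producing partner of a matched IDH1 knockdown line; 0% = DMSO-treated cells and -100% = media-only wells without cells; nearly all actives have a fitted effect of over 55% in size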
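HT-1080-NT fibrosarcoma cells (2HG-overproducing), 750 cells/well in RPMI with 5% FBS, dosed after 2 h and incubated 48 h at 37C. CellTiter-Glo luminescence normalized to DMSO and no-cell wells; concentration-response curves fitted and classed.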
TDP1 cell noCPT: qHTS for Inhibitors of human tyrosyl-DNA phosphodiesterase 1 (TDP1): qHTS in cells in absence of CPT. DT40 Tdp1-/- hTDP1 cells, no CPT, ATP luminescence, 48 h. Potency, µM (titrated, usually from 46.2 µM), for the others: top-dose activity change, negative = growth inhibition, usual class: inhibitors. 15% of 420,000 active; further: nearly all actives have a fitted effect of over 55% in size
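Readout: luminescence from CellTiter-Glo after 30 min in the dark at RT. Cells: DT40 Tdp1-/- with stable hTDP1, 400/well. Exposure: compounds alone, ≥48 hr, 37 °C.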
KB-3-1 tox: KB-3-1 parental cell cytotoxicity; KB-3-1 viability, CellTiter-Glo ATP luminescence, 72 h; Potency, µM (series often up to 46.1 µM), usual class: cytotoxic; 1.4% of 400,000 active; further: nearly all actives have a fitted effect of over 60% in size
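Multi-concentration cytotoxicity screen in KB-3-1 cells grown in DMEM lacking phenol red with 10% FBS. After 72 h at 37 °C with compound, ATP-dependent luminescence was recorded.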
HT1080 IDH1KD tx: HT-1080 IDH1 knockdown cell toxicity (counter line) | HT-1080 IDH1 knockdown viability, ATP luminescence, 48 h | Potency, µM (series often up to 46.1 µM), for the others: at the top dose activity, negative = toxicity, actives largely listed as cytotoxic | 2% of 360,000 active | AID 686971;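 further: 0% = DMSO wells and -100% = cell-free medium wells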
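Cytotoxicity counter-line: IDH1KD HT-1080, 48 h, CellTiter-Glo. Curves classed by r2, magnitude and activity.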
KB-V1 MDR tox: kills drug-selected multidrug resistant KB-V1 cells; 3.4% of 400,000 active; Potency, µM (titrated, usually from 46.1 µM), most hits filed as cytotoxic; KB-V1 MDR cells viability, CellTiter-Glo, 72 h; further: nearly all actives have a fitted effect of over 60% in size
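Luminescent ATP read-out (CellTiter-Glo, 10 min) measures survival of drug-selected KB-V1 MDR cells after 72 h, 37 degrees C compound exposure. Medium: phenol-red-free DMEM, 10% FBS. Values from fitted concentration-response curves.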
An asterisk follows results filed as active; i = inactive; ? = inconclusive; . = not tested or not shown; [ ] = dose if it differs, or a comment. The call rests on the fitted dose curve; in most records, active means well fitted curve in the direction sought with a large enough effect; inconclusive means small, poorly fitted or top-dose-only effect, or another doubt; inactive means no such curve, though single readings can be large; an effect the other way counts as inactive or inconclusive. Unless noted, on the % scale 0 is the no-effect control and ±100 the full control effect; potency means the concentration at half of the fitted maximal effect.

SMILES | TDP1 cell CPT | HT1080NT lethal | TDP1 cell noCPT | KB-3-1 tox | HT1080 IDH1KD tx | KB-V1 MDR tox
Cn1nnnc1Sc1ncnc2scc(-c3cccc4ccccc34)c12 | . | . | . | 16.4µM* | . | i
CON(C)c1nc(OCCNC(=O)COc2ccc(Cl)cc2C)nc(N(C)C)n1 | 8.2µM* | -1.5% | 8.2µM* | i | -13.3% | i
O=C1C=CC(=O)N1c1ccc(O)cc1 | 2.59µM* | -1.6% | 2.31µM* | i | -6.8% | ?
CC1(C)CCC[C@@]2(C)C1CC[C@@](C)(O)[C@@H]2CC[C@@](C)(O)C1CO1 (some centres undefined) | ? | . | -5.3%[9.04 µM] | . | . | .
Cc1cc(NC(=O)C(C)SCC(=O)OC(C)C(=O)Nc2ccc(F)cc2Cl)no1 (centres undefined) | -3.5% | 4.2% | -1.1% | i | 4.7% | i
Cc1ccc(S(=O)(=O)N2CCC(=O)N(C(CO)C(C)C)CC2)cc1 (centres undefined) | 1.6% | 3.0% | -4.8% | i | 8.1% | i
COc1ccccc1N1CCN(CC(=O)Nc2cc(C)nn2-c2nc(C)cc(C)n2)CC1 | 4.11µM* | ? | 3.26µM* | 4.61µM* | ? | i
CN(Cc1ccccc1)c1ccc(-c2nc(-c3ccncc3)no2)cc1[N+](=O)[O-] | 20.6µM* | . | 18.4µM* | i | . | i
O=[N+]([O-])c1cc(C(F)(F)F)cc([N+](=O)[O-])c1NCc1cccnc1 | -16.9% | -2.0% | -23.2% | i | -6.4% | i
COc1ccc(CCNC(=O)CCc2c(C)nc3c(c(C)nn3-c3ccccc3)c2C)c(OC)c1 | 23.1µM* | . | 16.4µM* | i | . | i
COc1ccc(Nc2nc(C(=O)NCc3ccco3)cs2)cc1 | 23.1µM* | -22.4% | ? | 16.4µM* | -7.2% | 16.4µM*
CCc1ncc(CN2CCCC(C(=O)Nc3cccc(-c4ccc(F)cc4)c3)C2)cn1 (centres undefined) | 23.1µM* | -11.5% | 16.4µM* | i | -1.4% | ?
Cc1cc(C(=O)Nc2cccc(-c3nc(CNC(=O)c4ccc[n+]([O-])c4)c(C)o3)c2)c(C)o1 | -7.6%[9.04 µM] | . | ? | . | . | .
CC1CCN(C(=O)COC(=O)CCC(=O)c2ccc(Cl)cc2)CC1 | -20.8% | 8.8% | 0.0% | i | 2.3% | i
CCOc1ccc(-c2cccc(NS(=O)(=O)c3c(C)cc(C)cc3C)c2)nn1 | ? | . | 23.1µM* | i | . | ?
Cc1sc2ncnc(NCC(O)c3ccccc3)c2c1C (centres undefined) | 7.31µM* | -9.4% | 4.61µM* | i | -5.2% | ?
O=C(Cn1ncc2c([nH]c3ccccc32)c1=O)N1CCN(c2ccc(F)cc2)CC1 | -14.6% | 9.3% | 21.5% | i | ? | i
COCCn1c(=S)[nH]c2cc(C(=O)NC3CCCC(C)C3C)ccc2c1=O (centres undefined) | -23.7% | -6.5% | ? | i | -1.9% | i
O=C(Cn1c(-c2cccs2)cc2ccccc21)N1CCN(c2ccc(F)cc2)CC1 | ? | . | ? | i | . | i
C=CC(C1=CC(=O)C(OC)=CC1=O)c1ccc(OC)cc1 (centres undefined) | 3.26µM* | . | 2.91µM* | . | . | .
Cc1ccc(NC(=O)Cn2c(=O)n(CCC(=O)N3CCc4ccccc4C3)c(=O)c3ccccc32)cc1 | 18.4µM* | . | 16.4µM* | i | . | i
COc1ccc(C(=O)NC(C)c2ccccc2)cc1Br (centres undefined) | -6.7% | -1.2% | -13.9% | i | 1.7% | i
Cc1ccc(Cn2ccnc2SCC(=O)Nc2ccc3c(c2)OCCO3)cc1 | -12.5% | . | -7.0% | . | . | .
N#Cc1ccc(-c2cn(-c3ccccc3)c3[n+]2CCCS3)cc1 | 4.6% | 7.9% | -22.6% | i | 6.3% | i
N#CCCn1c(=O)c(-c2cccs2)nc2cnc(Oc3cccc(Cl)c3)nc21 | -14.7% | . | ? | . | . | .
SMILES | TDP1 cell CPT | HT1080NT lethal | TDP1 cell noCPT | KB-3-1 tox | HT1080 IDH1KD tx | KB-V1 MDR tox
Brc1cc(Br)c2ncnc(N3CCCCC3)c2c1 | 20.6µM* | 9.2µM* | 13µM* | 8.2µM* | ? | ?
COc1ccc(C=C2SC(=S)NC2=O)c(OC)c1OC | ? | -6.9% | ? | ? | ? | 14.6µM*
O=C(NCC(=O)N1CCN(Cc2ccccc2)CC1)c1cc(Cl)cc([N+](=O)[O-])c1 | 16.4µM* | -20.3% | ? | 23.1µM* | ? | ?
COc1ccc(CCNCC(=O)Nc2ccc(C)c(S(=O)(=O)N(C)C)c2)cc1 | -29.7% | -10.3% | 4.61µM* | i | -29.4% | ?
COc1ccc(-n2c(SCC(=O)C(C)(C)C)nc3ccsc3c2=O)cc1 | -5.6% | 20.8% | ? | i | 18.4% | i
COc1cc(C2CC(=O)Nc3cc(C)c(C)cc32)cc(OC)c1OC (centres undefined) | 16.4µM* | ? | 11.6µM* | 9.2µM* | ? | 16.4µM*
CC(=O)Oc1c(/C=C(\C#N)C(N)=O)[nH]c2ccccc12 | 16.4µM* | ? | ? | i | -11.0% | i
c1ccc(CSc2ncccn2)cc1 | -3.3% | 0.7% | -24.1% | i | 19.4% | i
CCC/C(=C1/c2ccccc2C(=O)N1c1ccccc1)c1ccc(O[C@@H]2CCCCO2)cc1 | ? | 13.4% | 16.4µM* | ? | 2.0% | i
CC(C)NC(=O)c1c(O)c2cccc3c2n(c1=O)CCC3 | ? | 6.6% | -7.5% | i | 1.5% | i
CCN(c1cccc(C)c1)S(=O)(=O)c1ccc(-c2cc(C)no2)s1 | 2.91µM* | ? | 2.59µM* | 4.61µM* | ? | ?
O=C(NC1CCCCC1)c1ccccc1NC(=O)C1CC(=O)N(c2ccccc2)C1 (centres undefined) | -28.3% | 5.1% | -11.7% | i | -16.9% | i
CCc1ccc(CNC(=O)c2cnc3sc4cc(OC)ccc4n3c2=O)cc1 | 3.4% | . | -11.7% | i | . | i
Cc1c(C(=O)Nc2nonc2-c2ccc(F)cc2)oc2ccc(F)cc12 | ? | ? | ? | 18.4µM* | 20.6µM* | ?

Bioassay records (PubChem)
